Assay results: ChEMBL document CHEMBL1961873, “Compounds: GSK PKIS; Assays: Nanosyn kinase panel” (2012)

How the values were obtained:
[1] = molecular target: Protein kinase C gamma type (Homo sapiens) (UniProt P05129); details: at 1 µM;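 also: each value is an averaged percent inhibition of the enzyme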
[2] = molecular target: T1, Protein kinase C iota type (Homo sapiens) (UniProt P41743); details: at 0.1 µM
T1 sequence (whole entry): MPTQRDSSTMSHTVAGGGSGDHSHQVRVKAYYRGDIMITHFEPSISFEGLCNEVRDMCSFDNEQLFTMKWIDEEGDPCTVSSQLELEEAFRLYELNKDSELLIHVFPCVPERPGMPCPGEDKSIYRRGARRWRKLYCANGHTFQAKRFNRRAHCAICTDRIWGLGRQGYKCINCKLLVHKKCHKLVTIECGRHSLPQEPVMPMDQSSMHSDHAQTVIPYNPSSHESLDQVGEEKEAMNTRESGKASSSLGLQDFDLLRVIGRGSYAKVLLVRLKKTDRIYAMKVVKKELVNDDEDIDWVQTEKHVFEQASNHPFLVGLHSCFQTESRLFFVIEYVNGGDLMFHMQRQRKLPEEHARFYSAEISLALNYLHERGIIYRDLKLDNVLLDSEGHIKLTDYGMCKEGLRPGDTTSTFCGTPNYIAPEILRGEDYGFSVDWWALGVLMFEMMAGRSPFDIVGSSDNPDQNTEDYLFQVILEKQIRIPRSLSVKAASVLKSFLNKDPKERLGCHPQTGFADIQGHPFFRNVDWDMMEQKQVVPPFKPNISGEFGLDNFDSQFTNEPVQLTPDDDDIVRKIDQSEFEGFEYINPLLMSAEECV

[3] = molecular target: T1, Protein kinase C iota type (Homo sapiens); details: at 1 µM
[4] = molecular target: Protein kinase C theta type (Homo sapiens) (UniProt Q04759); details: at 0.1 µM
Sequence of Protein kinase C theta type (Homo sapiens) (Q04759 whole entry, looked up): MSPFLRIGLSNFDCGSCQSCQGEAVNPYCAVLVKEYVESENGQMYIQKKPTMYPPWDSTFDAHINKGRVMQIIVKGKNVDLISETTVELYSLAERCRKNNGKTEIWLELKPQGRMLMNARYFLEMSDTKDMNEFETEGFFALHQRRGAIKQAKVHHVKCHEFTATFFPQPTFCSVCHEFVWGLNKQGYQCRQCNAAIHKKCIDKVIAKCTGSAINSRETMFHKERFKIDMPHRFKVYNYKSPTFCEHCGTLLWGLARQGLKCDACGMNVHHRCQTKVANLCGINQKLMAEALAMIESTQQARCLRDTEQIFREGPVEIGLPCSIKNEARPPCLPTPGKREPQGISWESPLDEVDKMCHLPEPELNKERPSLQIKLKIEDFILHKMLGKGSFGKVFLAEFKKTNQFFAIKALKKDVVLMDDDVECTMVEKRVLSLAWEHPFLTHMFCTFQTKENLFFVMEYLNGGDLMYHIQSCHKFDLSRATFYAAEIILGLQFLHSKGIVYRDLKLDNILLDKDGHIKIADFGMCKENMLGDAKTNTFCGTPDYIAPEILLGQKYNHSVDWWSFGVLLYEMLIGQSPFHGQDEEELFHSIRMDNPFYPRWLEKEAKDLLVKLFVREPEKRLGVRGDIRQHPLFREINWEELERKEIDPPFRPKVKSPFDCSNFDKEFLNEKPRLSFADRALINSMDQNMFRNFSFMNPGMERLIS

[5] = molecular target: Protein kinase C theta type (Homo sapiens) (UniProt Q04759); details: at 1 µM
[6] = molecular target: Protein kinase C beta type (Homo sapiens) (UniProt P05771); details: at 0.1 µM
Sequence of Protein kinase C beta type (Homo sapiens) (P05771 2-671 limits assumed): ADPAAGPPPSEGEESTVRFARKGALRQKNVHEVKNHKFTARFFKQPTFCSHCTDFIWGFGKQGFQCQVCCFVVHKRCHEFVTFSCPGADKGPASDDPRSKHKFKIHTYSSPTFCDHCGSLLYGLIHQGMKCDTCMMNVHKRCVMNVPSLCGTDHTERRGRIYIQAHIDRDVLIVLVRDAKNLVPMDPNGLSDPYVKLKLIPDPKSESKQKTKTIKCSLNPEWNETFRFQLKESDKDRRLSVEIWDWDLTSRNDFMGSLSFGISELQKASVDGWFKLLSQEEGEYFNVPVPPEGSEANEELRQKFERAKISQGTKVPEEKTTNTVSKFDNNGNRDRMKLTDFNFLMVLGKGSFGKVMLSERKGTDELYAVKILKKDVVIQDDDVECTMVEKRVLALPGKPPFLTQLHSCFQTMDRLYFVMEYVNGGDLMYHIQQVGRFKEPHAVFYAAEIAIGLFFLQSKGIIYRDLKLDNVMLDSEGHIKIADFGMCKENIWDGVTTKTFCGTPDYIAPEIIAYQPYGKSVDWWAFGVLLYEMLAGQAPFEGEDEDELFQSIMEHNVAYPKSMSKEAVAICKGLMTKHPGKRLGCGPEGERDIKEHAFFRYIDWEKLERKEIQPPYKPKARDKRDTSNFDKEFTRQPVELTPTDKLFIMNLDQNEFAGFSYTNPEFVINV

[7] = molecular target: Protein kinase C beta type (Homo sapiens) (UniProt P05771); details: at 1 µM
[8] = molecular target: T2, Serine/threonine-protein kinase D1 (Homo sapiens) (UniProt Q15139); details: at 0.1 µM
T2 sequence (whole entry): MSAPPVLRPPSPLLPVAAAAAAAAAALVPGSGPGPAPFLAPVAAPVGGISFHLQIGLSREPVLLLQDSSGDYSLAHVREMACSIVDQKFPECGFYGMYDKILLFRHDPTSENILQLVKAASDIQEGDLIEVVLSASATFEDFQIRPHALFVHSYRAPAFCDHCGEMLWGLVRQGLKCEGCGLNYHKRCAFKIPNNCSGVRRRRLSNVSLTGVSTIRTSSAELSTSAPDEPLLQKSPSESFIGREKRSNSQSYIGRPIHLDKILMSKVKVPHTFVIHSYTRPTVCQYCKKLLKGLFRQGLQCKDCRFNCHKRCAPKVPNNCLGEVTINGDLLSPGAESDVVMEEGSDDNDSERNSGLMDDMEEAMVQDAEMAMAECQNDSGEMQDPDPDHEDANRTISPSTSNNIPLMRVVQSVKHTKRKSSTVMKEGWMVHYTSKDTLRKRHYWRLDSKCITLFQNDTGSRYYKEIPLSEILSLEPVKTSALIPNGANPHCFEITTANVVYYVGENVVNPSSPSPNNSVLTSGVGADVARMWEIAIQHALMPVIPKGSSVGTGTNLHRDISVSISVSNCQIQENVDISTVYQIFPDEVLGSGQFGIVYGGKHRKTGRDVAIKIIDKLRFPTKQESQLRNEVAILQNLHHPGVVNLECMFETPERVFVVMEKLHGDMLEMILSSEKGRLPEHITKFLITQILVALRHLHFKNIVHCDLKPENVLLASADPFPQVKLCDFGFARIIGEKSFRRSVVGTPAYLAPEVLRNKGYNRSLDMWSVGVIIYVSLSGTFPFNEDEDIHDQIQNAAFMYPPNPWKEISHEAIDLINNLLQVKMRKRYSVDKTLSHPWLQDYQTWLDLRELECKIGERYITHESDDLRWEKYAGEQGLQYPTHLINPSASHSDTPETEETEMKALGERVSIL

[9] = molecular target: T2, Serine/threonine-protein kinase D1 (Homo sapiens); details: at 1 µM
[10] = molecular target: T3, Serine/threonine-protein kinase D2 (Homo sapiens) (UniProt Q9BZL6); details: at 0.1 µM
T3 sequence (whole entry): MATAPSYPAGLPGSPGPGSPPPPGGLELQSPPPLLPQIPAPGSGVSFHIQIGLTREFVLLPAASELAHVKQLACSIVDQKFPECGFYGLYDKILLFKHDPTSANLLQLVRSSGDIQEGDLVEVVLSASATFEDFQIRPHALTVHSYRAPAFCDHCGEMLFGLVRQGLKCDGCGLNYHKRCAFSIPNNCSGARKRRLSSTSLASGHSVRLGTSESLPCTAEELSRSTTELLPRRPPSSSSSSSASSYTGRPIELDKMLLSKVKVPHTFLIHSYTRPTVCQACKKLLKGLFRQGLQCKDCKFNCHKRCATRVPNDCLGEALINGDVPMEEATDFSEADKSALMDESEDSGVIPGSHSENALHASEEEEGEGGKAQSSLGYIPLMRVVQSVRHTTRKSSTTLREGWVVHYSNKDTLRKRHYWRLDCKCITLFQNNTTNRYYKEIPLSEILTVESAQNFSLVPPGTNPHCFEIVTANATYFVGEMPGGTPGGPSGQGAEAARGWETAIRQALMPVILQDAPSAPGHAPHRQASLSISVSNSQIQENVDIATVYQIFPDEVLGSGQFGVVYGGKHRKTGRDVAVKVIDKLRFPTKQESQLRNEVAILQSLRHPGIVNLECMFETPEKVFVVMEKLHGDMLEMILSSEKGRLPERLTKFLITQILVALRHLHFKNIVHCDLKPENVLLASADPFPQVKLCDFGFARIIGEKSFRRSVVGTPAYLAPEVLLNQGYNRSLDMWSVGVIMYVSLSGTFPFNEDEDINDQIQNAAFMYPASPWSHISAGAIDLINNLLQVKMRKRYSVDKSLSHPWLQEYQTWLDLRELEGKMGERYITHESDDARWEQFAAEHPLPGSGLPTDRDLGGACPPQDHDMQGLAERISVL

[11] = molecular target: T3, Serine/threonine-protein kinase D2 (Homo sapiens); details: at 1 µM
[12] = molecular target: T4, Serine/threonine-protein kinase D3 (Homo sapiens) (UniProt O94806); details: at 0.1 µM
T4 sequence (whole entry): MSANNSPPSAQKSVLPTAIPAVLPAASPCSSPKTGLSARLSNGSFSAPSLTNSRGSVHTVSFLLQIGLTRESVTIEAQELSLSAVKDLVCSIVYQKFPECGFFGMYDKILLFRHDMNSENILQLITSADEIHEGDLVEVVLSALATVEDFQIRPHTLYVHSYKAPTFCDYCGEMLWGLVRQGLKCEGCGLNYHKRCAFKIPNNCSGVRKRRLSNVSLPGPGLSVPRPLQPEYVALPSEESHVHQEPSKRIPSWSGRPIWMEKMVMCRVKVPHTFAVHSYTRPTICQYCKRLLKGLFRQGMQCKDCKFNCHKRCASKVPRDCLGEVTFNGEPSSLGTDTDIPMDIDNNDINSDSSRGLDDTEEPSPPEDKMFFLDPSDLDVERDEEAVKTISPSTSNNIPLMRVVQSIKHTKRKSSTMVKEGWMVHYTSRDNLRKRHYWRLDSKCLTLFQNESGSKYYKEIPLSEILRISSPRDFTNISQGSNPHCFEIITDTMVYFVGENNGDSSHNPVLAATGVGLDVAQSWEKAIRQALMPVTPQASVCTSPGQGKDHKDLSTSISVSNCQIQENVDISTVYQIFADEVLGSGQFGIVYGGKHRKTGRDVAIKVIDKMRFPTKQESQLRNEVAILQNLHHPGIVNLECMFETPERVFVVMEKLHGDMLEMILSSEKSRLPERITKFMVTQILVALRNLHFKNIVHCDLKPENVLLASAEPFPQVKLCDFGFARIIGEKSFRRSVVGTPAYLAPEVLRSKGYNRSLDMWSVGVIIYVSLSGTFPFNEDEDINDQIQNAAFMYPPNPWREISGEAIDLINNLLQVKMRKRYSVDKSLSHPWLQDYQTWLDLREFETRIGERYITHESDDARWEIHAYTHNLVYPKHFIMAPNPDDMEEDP

[13] = molecular target: T4, Serine/threonine-protein kinase D3 (Homo sapiens); details: at 1 µM
[14] = molecular target: T5, cGMP-dependent protein kinase 1 (Homo sapiens) (UniProt Q13976); details: at 0.1 µM
T5 sequence (whole entry): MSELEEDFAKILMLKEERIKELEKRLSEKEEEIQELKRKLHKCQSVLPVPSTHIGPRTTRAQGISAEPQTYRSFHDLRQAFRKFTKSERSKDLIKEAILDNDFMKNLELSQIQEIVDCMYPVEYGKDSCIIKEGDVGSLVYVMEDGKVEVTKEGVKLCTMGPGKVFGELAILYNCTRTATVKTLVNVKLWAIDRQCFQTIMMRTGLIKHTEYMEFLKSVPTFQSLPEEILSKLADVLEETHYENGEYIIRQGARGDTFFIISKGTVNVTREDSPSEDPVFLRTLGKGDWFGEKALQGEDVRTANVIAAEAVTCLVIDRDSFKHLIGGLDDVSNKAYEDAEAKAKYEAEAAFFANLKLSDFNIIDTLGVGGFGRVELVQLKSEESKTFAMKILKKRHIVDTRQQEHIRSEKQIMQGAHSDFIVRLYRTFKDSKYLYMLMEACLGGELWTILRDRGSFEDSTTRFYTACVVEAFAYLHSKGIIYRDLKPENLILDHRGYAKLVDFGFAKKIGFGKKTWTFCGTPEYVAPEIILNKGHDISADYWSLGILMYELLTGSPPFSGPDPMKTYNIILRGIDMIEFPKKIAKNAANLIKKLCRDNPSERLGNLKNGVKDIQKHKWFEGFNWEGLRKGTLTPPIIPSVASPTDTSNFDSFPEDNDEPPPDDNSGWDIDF

[15] = molecular target: T5, cGMP-dependent protein kinase 1 (Homo sapiens); details: at 1 µM
[16] = molecular target: T6, cGMP-dependent protein kinase 2 (Homo sapiens) (UniProt Q13237); details: at 0.1 µM
T6 sequence (whole entry): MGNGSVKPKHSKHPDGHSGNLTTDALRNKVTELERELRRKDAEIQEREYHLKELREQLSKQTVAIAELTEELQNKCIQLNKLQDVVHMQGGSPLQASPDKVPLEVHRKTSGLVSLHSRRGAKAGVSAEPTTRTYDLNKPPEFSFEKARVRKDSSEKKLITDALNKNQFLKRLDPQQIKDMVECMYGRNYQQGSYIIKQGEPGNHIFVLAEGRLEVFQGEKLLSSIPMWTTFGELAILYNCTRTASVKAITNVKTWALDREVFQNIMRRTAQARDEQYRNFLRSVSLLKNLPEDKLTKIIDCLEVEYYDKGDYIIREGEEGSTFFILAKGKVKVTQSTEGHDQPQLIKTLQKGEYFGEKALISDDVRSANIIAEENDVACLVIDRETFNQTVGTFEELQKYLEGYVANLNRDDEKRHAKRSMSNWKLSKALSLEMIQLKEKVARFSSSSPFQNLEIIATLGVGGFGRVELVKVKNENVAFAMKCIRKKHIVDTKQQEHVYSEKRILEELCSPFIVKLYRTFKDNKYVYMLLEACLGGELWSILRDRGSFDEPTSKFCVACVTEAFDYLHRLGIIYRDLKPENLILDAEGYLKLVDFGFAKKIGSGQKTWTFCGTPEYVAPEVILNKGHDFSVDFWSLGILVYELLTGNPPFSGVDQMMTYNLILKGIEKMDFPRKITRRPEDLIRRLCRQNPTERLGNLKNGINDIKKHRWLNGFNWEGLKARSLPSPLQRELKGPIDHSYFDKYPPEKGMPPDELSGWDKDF

[17] = molecular target: T6, cGMP-dependent protein kinase 2 (Homo sapiens); details: at 1 µM
[18] = molecular target: T7, cAMP-dependent protein kinase catalytic subunit PRKX (Homo sapiens) (UniProt P51817); details: at 0.1 µM
T7 sequence (whole entry): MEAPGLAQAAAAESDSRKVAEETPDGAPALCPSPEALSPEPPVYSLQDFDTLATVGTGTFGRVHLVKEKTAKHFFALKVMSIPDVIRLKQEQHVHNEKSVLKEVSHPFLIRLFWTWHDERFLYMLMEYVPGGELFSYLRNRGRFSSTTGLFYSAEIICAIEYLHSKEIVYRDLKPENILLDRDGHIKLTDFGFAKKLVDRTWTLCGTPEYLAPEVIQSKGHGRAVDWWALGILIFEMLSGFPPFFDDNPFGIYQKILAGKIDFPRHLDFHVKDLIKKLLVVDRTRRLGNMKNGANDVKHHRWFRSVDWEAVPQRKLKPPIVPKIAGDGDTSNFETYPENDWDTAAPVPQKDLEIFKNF

[19] = molecular target: T7, cAMP-dependent protein kinase catalytic subunit PRKX (Homo sapiens); details: at 1 µM
[20] = molecular target: Rho-associated protein kinase 1 (Homo sapiens) (UniProt Q13464); details: at 0.1 µM;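 also: values are mean percent inhibition of ROCK1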
Sequence of Rho-associated protein kinase 1 (Homo sapiens) (Q13464 2-1354 limits assumed): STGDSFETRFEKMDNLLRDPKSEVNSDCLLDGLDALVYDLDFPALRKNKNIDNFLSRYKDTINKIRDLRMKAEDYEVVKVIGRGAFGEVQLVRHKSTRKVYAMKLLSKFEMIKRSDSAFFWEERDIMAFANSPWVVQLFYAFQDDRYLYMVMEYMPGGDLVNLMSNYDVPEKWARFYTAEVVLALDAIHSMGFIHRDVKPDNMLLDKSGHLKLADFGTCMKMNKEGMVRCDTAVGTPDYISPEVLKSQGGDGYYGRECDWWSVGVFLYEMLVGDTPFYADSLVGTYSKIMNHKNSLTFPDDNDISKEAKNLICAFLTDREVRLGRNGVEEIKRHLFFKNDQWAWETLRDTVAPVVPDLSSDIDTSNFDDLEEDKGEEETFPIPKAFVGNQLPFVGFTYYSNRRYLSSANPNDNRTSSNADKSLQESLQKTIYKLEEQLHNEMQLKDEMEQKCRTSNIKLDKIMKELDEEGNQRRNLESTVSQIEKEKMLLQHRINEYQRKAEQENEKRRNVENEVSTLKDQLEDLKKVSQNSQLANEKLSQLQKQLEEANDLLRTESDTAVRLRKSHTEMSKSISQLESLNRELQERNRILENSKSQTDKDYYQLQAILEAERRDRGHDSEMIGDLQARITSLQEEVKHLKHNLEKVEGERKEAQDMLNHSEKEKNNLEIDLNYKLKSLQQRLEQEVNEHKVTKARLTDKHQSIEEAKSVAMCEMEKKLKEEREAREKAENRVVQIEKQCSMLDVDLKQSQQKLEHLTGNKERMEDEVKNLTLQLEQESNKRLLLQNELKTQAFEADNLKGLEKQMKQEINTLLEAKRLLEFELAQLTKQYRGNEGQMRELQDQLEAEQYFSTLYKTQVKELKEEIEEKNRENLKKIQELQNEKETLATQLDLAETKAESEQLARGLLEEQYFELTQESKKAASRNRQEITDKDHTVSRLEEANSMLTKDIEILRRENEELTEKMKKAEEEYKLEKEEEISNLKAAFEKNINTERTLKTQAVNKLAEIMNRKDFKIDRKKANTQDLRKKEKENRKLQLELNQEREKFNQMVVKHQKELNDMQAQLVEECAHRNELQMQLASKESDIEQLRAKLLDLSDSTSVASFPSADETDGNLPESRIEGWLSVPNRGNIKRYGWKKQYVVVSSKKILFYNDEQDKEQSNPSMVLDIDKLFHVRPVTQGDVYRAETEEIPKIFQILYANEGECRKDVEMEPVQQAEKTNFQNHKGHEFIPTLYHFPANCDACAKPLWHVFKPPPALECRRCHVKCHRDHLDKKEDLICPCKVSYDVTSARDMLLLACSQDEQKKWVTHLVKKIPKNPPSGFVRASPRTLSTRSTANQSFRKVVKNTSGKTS

Structure (SMILES)	inhibition [1] [%]	inhibition [2] [%]	inhibition [3] [%]	inhibition [4] [%]	inhibition [5] [%]	inhibition [6] [%]	inhibition [7] [%]	inhibition [8] [%]	inhibition [9] [%]	inhibition [10] [%]	inhibition [11] [%]	inhibition [12] [%]	inhibition [13] [%]	inhibition [14] [%]	inhibition [15] [%]	inhibition [16] [%]	inhibition [17] [%]	inhibition [18] [%]	inhibition [19] [%]	inhibition [20] [%]
CCc1nccc2c1nc(-c1nonc1N)n2CC	-2.73	-0.45	1.45	-0.41	0.94	0.5	1.81	1.12	2.3	1.51	3.17	1.43	2.71	0.88	7.44	2.5	21.1	-0.13	-0.42	1.09
Clc1ccc(CNc2nccc(-c3cnn4ncccc34)n2)cc1	4.31	-0.38	-1.34	1.01	1.73	0.21	0.83	1.24	4.11	1.12	5.34	0.83	3.93	2.07	6.09	-0.17	3.68	0.56	1.41	0.21
